Experimental data from PubChem BioAssay (Tox21).
Results filed as inconclusive are left out. Calls of active or inactive are those of the source. Unless noted, calls come from the whole dose curve.

What was measured:
[1] = Nuclear factor erythroid 2-related factor 2/antioxidant responsive element (Nrf2/ARE) small molecule agonists: qHTS cell viability counter screen in human keratinocytes (AID 1919968; active = well fitted curve in the direction sought with a large enough effect in the repeat runs; an effect the other way counts as inactive or inconclusive; note: nearly all actives have a fitted effect of over 55% in size)
In short: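 KeratinoSens cells (HaCaT keratinocytes stably carrying an ARE-luciferase reporter) were seeded at 1,500 cells/well and rested 5 h at 37 C/5% CO2. They were then exposed to compounds in DMSO for 23 h. Viability was read by CellTiter-Fluor fluorescence after 1 h.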

[2] = Nuclear factor erythroid 2-related factor 2/antioxidant responsive element (Nrf2/ARE) small molecule agonists: luciferase reporter gene qHTS assay in human keratinocytes (AID 1919969); note: nearly all actives have a fitted effect of over 35% in size; note: potency is the fitted concentration of half-maximal effect
[3] = target: Gonadotropin-releasing hormone receptor (Homo sapiens) (UniProt P30968); experiment: Human gonadotropin-releasing hormone receptor (GnRHR) small molecule agonists, calcium flux assay in GnRHR-HEK293 cells (AID 1920063); note: nearly all actives have a fitted effect of over 35% in size
In short: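 HEK293 cells stably expressing human GnRHR were plated 18 h at 37 °C, loaded with calcium dye 1 h at 37 °C, then given compound in agonist mode; fluorescence (Ex/Em 480/540) read kinetically for 3 min at 1 s intervals.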

[4] = target: KiSS-1 receptor (Homo sapiens) (UniProt Q969F8); experiment: Human kisspeptin (KISS1R) small molecule agonists, calcium flux assay in KISS1R-HEK293 cells (AID 1920064; active = well fitted curve in the direction sought with a large enough effect in the repeat runs; an effect the other way counts as inactive or inconclusive)
In short: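 HEK293 cells stably expressing human KISS1R were plated 18 h at 37 °C, loaded with calcium dye for 1 h at 37 °C, then given compound by pin tool. Fluorescence (Ex/Em 480/540) was read kinetically for 3 min.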

[5] = G protein-coupled receptor (GPCR) small molecule agonists, calcium flux assay: HEK293 wild type cell line counter screen (AID 1920065)
In short: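 Cells were plated and cultured 18 h at 37 C/5% CO2, then loaded with calcium dye for 1 h at 37 C. Compounds in DMSO were pin-transferred in agonist mode, and fluorescence (Ex/Em 480/540) was read kinetically for 3 min at 1 s intervals.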

[6] = p53 small molecule agonists, cell-based qHTS assay with human liver microsomes (AID 1963577);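 note: p53 response element beta-lactamase reporter cells with liver microsomes plus NADPH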
In short: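 HLM-supplemented p53RE-bla reporter assay: 16 h compound exposure at 37 C, microsomes and NADPH each 0.5 mg/mL final, read by fluorescence intensity.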

[7] = p53 small molecule agonists, cell-based qHTS assay with rat liver microsomes (AID 1963578)
In short: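 Quantitative HTS of the Tox21 10K library: p53RE-bla cells, rat liver microsomes plus NADPH at 0.5 mg/mL final each, 16 h at 37 C, beta-lactamase fluorescence detection.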

[8] = p53 small molecule agonists, cell-based qHTS assay with human liver microsomes: qHTS cell viability counter screen (AID 1963579); note: nearly all actives have a fitted effect of over 45% in size
In short: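 Viability of p53RE-bla cells is measured as CellTiter-Glo luminescence following a 16 h, 37 C incubation with compound, liver microsomes from human donors and NADPH.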

[9] = p53 small molecule agonists, cell-based qHTS assay with rat liver microsomes: qHTS cell viability counter screen (AID 1963580); note: nearly all actives have a fitted effect of over 45% in size
In short: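 In HCT-116 cells carrying a p53 response element-bla reporter, compounds were metabolically activated in situ by rat liver microsomes with NADPH over 16 h. Cell ATP content then served as the cytotoxicity measure.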

[10] = p53 small molecule agonists, cell-based qHTS assay: qHTS cell viability counter screen (AID 1963581); note: nearly all actives have a fitted effect of over 45% in size
In short: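 p53RE-bla HCT-116 cells were exposed to compounds for 16 h at 37 C; after the beta-lactamase FRET read in the same wells, CellTiter-Glo was added and luminescence (intracellular ATP) read after 30 min at room temperature.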

[11] = p53 small molecule agonists, cell-based qHTS assay (AID 1963582; active = well fitted activation curve with a large enough effect in the signal ratio in the repeat runs, not every such curve was filed as active; the % refers to the signal ratio)
In short: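 p53RE-bla beta-lactamase reporter cells rested 5 h at 37 C/5% CO2, then received compounds in DMSO by pin transfer and were incubated 16 h at 37 C. LiveBLAzer B/G FRET substrate was loaded for 2 h at room temperature before fluorescence reading.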

[12] = target: 5-hydroxytryptamine receptor 2A (Homo sapiens) (UniProt P28223); experiment: 5-hydroxytryptamine receptor 2A (HTR2A) small molecule antagonists, cell-based qHTS assay (AID 1963586); note: nearly all actives have a fitted effect of over 45% in size; note: potency is the fitted concentration of half-maximal effect
In short: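 Antagonist-mode intracellular calcium assay: DOI (4 nM) added after 5 min compound pre-incubation at room temperature to dye-loaded HTR2A-CHO cells. Fluorescence followed for 3 min, sampled every second.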

[13] = target: 5-hydroxytryptamine receptor 2A (Homo sapiens) (UniProt P28223); experiment: 5-hydroxytryptamine receptor 2A (HTR2A) small molecule agonists, cell-based qHTS assay (AID 1963587); note: nearly all actives have a fitted effect of over 30% in size; note: potency is the fitted concentration of half-maximal effect
In short: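 HTR2A-CHO cells, plated 18 h at 37 C/5% CO2, dye-loaded 1 h at 37 C; compounds in DMSO added by pin tool (agonist mode). Intracellular calcium flux read as kinetic fluorescence on FDSS over 2 min at 1 s intervals.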

[14] = target: Muscarinic acetylcholine receptor M1 (Homo sapiens) (UniProt P11229); experiment: Cholinergic receptor muscarinic 1 (CHRM1) small molecule antagonists, cell-based qHTS assay (AID 1963588); note: nearly all actives have a fitted effect of over 40% in size
In short: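 CHRM1-CHO calcium-flux assay, antagonist mode. Cells were seeded 18 h, dye-loaded 1 h at 37 C and given compound for 5 min at RT, then acetylcholine was added at 50nM. FDSS fluorescence was read 3 min; 15 concentrations, three runs.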

[15] = target: Muscarinic acetylcholine receptor M1 (Homo sapiens) (UniProt P11229); experiment: Cholinergic receptor muscarinic 1 (CHRM1) small molecule agonists, cell-based qHTS assay (AID 1963589); note: nearly all actives have a fitted effect of over 35% in size
In short: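 CHO cells stably expressing human CHRM1, seeded 18 h at 37 C/5% CO2, dye-loaded 1 h at 37 C, then given compound in agonist mode; intracellular calcium fluorescence read kinetically at 1 s intervals. Fifteen concentrations, three independent runs.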

[16] = target: Beta-2 adrenergic receptor (Homo sapiens) (UniProt P07550); experiment: Adrenergic beta2 receptor (ADRB2) small molecule antagonists, cell-based qHTS assay (AID 1963592); note: series mostly up to about 92 µM; nearly all actives have a fitted effect of over 50% in size
In short: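 Cells (CHO, stable ADRB2 overexpression) incubated 18-20hr at 37C; compounds added from DMSO; agonist mix (1nM isoproterenol, 100uM IBMX, 25uM Ro-20-1724) added; 0.5hr RT; d2-cAMP and anti-cAMP-cryptate added; 1hr RT; 665/615 nm read.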

[17] = target: D(2) dopamine receptor (Homo sapiens) (UniProt P14416); experiment: Dopamine D2 receptor (DRD2) small molecule agonists, cell-based qHTS assay (AID 1963594); note: nearly all actives have a fitted effect of over 35% in size; note: potency is the fitted concentration of half-maximal effect
In short: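 HEK293 cells stably expressing DRD2 were cultured 24 h at 37 C, then given Ro20-1724 (0.1 mM final) and compounds for 10 min at room temperature. NKH477 (200nM) was then added for 30 min. cAMP was read by HTRF.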

[18] = target: D(2) dopamine receptor (Homo sapiens) (UniProt P14416); experiment: Dopamine D2 receptor (DRD2) small molecule antagonists, cell-based qHTS assay (AID 1963595; active = well fitted inhibition curve with a large enough effect in the signal ratio in the repeat runs, with a control signal flat; the % refers to the signal ratio)
In short: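 HEK293 cells stably expressing DRD2, preincubated with 0.1 mM Ro20-1724 and compounds 10 min, were stimulated with 200 nM NKH477 plus 12 nM quinpirole for 30 min at room temperature; cAMP measured by HTRF (665/620 nm).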

[19] = cAMP Responsive Elements (CRE) small molecule agonists, cell-based qHTS assay (AID 1963590)
In short: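 CRE-bla HEK 293T cells in DMEM with 10% dialyzed FBS, NEAA, pyruvate and 25 mM HEPES were plated 18 h at 37 C/5% CO2, then exposed to compounds in DMSO for 3 h before LiveBLAzer B/G FRET substrate addition.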

[20] = cAMP Responsive Elements (CRE) small molecule antagonists, cell-based qHTS assay (AID 1963591; active = well fitted inhibition curve with a large enough effect in the signal ratio in the repeat runs, not every such curve was filed as active; the % refers to the signal ratio)
In short: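 CRE-bla HEK293T cells were plated 18 h at 37 °C/5% CO2, pinned with compound in DMSO, then stimulated with NKH477 at 0.25 uM final for 3 h. LiveBLAzer B/G FRET substrate was added and plates incubated 2 h at room temperature.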

Measured: Potency

Chain of Gonadotropin-releasing hormone receptor (Homo sapiens) (P30968 whole entry, looked up): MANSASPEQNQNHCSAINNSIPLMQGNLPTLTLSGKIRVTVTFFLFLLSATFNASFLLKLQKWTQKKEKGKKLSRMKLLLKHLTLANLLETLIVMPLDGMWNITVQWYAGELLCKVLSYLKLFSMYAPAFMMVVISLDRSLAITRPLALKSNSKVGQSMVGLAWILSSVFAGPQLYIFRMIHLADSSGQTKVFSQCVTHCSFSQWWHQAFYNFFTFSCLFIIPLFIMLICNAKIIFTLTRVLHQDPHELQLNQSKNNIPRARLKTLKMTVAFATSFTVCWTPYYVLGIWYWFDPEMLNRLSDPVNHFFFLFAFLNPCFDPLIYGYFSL
Chain of KiSS-1 receptor (Homo sapiens) (Q969F8 whole entry, looked up): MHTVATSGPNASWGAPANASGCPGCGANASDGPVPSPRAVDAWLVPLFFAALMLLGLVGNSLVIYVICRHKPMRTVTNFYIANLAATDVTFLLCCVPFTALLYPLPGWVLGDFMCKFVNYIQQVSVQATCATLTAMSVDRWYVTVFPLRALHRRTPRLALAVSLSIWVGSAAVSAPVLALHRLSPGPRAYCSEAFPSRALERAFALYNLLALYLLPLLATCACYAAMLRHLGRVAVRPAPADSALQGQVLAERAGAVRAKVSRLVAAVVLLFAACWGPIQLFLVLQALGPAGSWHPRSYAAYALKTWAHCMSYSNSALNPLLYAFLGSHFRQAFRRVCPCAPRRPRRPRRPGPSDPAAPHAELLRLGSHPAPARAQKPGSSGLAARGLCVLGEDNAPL
Chain of D(2) dopamine receptor (Homo sapiens) (P14416 whole entry, looked up): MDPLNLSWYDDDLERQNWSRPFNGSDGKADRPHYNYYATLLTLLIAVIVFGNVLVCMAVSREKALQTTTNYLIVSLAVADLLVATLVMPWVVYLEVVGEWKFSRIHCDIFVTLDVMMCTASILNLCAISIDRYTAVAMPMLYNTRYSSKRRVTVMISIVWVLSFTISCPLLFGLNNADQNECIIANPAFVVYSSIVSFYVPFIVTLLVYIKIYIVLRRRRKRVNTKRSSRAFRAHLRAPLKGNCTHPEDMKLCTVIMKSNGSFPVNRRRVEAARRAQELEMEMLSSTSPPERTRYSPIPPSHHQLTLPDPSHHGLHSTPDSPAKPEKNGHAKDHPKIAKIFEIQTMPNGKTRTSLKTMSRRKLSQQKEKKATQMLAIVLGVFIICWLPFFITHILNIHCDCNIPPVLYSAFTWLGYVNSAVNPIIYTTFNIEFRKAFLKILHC
Chain of Muscarinic acetylcholine receptor M1 (Homo sapiens) (P11229 whole entry, looked up): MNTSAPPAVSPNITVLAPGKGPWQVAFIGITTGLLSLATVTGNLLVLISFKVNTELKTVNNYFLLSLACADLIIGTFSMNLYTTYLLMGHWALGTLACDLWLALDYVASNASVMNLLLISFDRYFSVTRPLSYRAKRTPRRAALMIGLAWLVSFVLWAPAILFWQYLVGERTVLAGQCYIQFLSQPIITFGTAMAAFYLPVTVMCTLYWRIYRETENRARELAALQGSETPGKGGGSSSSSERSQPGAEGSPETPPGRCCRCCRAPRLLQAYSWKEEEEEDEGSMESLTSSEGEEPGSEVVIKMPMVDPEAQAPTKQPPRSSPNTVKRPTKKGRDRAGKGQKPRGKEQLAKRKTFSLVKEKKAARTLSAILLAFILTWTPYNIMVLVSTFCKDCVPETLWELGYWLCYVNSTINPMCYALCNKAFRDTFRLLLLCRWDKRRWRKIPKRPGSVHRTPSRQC
Chain of 5-hydroxytryptamine receptor 2A (Homo sapiens) (P28223 whole entry, looked up): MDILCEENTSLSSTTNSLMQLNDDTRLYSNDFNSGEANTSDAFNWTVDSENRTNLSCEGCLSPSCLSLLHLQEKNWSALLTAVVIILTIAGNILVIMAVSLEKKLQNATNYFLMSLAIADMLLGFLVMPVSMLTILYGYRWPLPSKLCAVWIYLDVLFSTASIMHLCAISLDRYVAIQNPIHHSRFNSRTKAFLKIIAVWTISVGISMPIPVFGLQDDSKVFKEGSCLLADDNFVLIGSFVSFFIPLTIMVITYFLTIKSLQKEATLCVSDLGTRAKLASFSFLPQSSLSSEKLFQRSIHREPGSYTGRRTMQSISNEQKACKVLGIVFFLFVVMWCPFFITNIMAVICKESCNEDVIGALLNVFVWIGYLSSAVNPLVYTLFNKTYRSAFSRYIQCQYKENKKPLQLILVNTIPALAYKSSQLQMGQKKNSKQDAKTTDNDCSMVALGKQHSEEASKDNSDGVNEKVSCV
Chain of Beta-2 adrenergic receptor (Homo sapiens) (P07550 whole entry, looked up): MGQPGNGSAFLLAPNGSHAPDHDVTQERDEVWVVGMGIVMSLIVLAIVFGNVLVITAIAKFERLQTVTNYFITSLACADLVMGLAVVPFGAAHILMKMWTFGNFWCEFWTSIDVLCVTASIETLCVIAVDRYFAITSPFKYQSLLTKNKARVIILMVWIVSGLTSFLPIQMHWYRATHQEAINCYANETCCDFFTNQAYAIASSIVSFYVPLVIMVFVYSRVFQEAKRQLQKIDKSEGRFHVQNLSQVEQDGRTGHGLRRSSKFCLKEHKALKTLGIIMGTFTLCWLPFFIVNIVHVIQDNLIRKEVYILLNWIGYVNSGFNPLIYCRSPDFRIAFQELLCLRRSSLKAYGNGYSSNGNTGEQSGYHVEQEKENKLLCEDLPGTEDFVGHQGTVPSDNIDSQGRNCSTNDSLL

O=C1c2ccccc2C(=O)C1c1nc2ccccc2c(Br)c1O
active: [2] 24.3 µM
not listed: [19] | [20]
inactive: all other assays above

Cc1ccc(S)cc1
active: [2] 24.3 µM | [12] 42.1 µM
not listed: [18] | [19] | [20]
inactive: all other assays above

COC(C)OC
not listed: [15]
inactive: all other assays above

CC(C)OC(=O)C(C)N(C(=O)c1ccccc1)c1ccc(F)c(Cl)c1 (centres undefined)
not listed: [19] | [20]
inactive: all other assays above

Nc1nc(N)c(-c2ccccc2)s1
not listed: [15]
inactive: all other assays above

CCCCC(CC)COC(=O)COc1ccc(Cl)cc1Cl (centres undefined)
not listed: [15] | [17] | [19]
inactive: all other assays above

Cc1cc(CCCOc2c(C)cc(-c3noc(C(F)(F)F)n3)cc2C)on1
active: [2] 11.9 µM
not listed: [14] | [16] | [17] | [18]
inactive: all other assays above

Cc1cc(=O)oc2cc(O)cc(O)c12
not listed: [19] | [20]
inactive: all other assays above

CC(=O)CC(=O)Nc1ccc(C)cc1C
not listed: [15] | [20]
inactive: all other assays above

CCCC(C)c1ccccc1O (centres undefined)
not listed: [19] | [20]
inactive: all other assays above

CC(C)(C)C(=O)OCOC(=O)[C@@H]1N2C(=O)[C@@H](NC(=O)[C@H](N)c3ccccc3)[C@H]2SC1(C)C
not listed: [15] | [19] | [20]
inactive: all other assays above

C[C@H](N)C(=O)N[C@@H](C)C(=O)NC1[C@H]2CN(c3nc4c(cc3F)c(=O)c(C(=O)O)cn4-c3ccc(F)cc3F)C[C@@H]12 (some centres undefined)
not listed: [19] | [20]
inactive: all other assays above

CCCN(CCC)CCc1cccc2c1CC(=O)N2
active: [13] 16.9 µM | [17] 0.0619 µM
not listed: [14]
inactive: all other assays above

CCCC(=O)O[C@]1(C(=O)CC)CC[C@H]2[C@@H]3CCC4=CC(=O)CC[C@]4(C)[C@H]3[C@@H](O)C[C@@]21C
not listed: [19] | [20]
inactive: all other assays above

CC(C)c1ccc(C#N)cc1
not listed: [14]
inactive: all other assays above
